Source: PubChem BioAssay (several laboratories)
Hits are enriched below; roughly 2% of the tested compounds scored in any of these assays.
CHT block: inhibitors of human choline transporter CHT | High affinity choline transporter 1 (Homo sapiens), Q9GZV3 | CHT-expressing cells, membrane potential dye, choline response; stronger effect = lower value | B-score at 10 µM | 310,000 tested, 0.86% active;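 active means B-score over 3 SD under the library average, and starting fluorescence ratio not unusually high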;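 further: choline stimulus applied at its EC90 after an EC20 pre-addition; B-score computed on integrated fluorescence ratio after choline addition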
PGE2 EP2 inh: human EP2 receptor antagonists, primary screen, TR-FRET cAMP, C6 glioma cells; AID 1422, 2008; 260,000 tested, 0.52% active; inhibition, % at 25 µM; C6 glioma cells expressing human EP2; cells stimulated with saturating PGE2; Prostaglandin E2 receptor EP2 subtype (Homo sapiens), P43116;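 active means percent inhibition above 40 after rounding to a whole number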;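 further: rat C6 glioma host cells with rolipram phosphodiesterase inhibitor present; the protocol text gives 20 µM as final concentration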
Target sequence (P43116 whole entry, looked up): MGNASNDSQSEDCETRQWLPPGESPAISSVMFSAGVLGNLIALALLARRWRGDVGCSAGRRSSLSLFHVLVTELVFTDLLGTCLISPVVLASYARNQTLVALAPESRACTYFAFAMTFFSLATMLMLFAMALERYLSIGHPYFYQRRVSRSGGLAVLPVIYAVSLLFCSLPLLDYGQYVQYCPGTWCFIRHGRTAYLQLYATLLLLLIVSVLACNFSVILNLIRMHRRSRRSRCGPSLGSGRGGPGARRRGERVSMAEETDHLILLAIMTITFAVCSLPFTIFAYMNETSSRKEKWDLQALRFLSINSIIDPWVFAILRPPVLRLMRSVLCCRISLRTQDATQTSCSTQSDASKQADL
CHT PAM: CHT positive allosteric modulators, primary screen, cell-based, membrane potential dye, choline EC20; High affinity choline transporter 1 (Homo sapiens), Q9GZV3; CHT-expressing cells; stronger effect = higher value; LV-AA mutant CHT in HEK293 cells; B-score at 10 µM; 310,000 tested, 0.49% active;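 active means initial fluorescence not abnormally high and integrated response B-score, plate-corrected, over 3 SD above library mean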
EP2 mod: EP2 receptor modulators, cAMP readout, primary screen, cell-based, HTRF cAMP, PGE2 stimulation; Prostaglandin E2 receptor EP2 subtype (Homo sapiens), P43116; EP2-expressing cells, cAMP HTRF FRET, PGE2 co-stimulation; induction, % at 25 µM; 260,000 tested, 0.83% active; AID 940, 2007;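 active means compounds whose cAMP rise, as percent of the full-agonist control response, exceeds 60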;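 further: rat C6 glioma line stably carrying human EP2 under a CMV promoter; the protocol text gives 20 µM as final concentration; 100% = response of wells given 1 µM PGE2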
CHT activ conf: CHT activators, confirmation, cell-based, membrane potential dye, duplicate | shares compounds with CHT PAM | CHT-expressing cells, membrane potential dye fluorescence (FDSS); % of choline EC20–EC90 response window; HEK293 expressing CHT LV-AA mutant; choline added at its EC20 | activation, % at 10 µM | 2,500 tested, 91% active;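 active means primary screen active, with duplicate mean activation above negative control mean plus 3 SD, cut at about 11% in these data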
HEK293 MP dye: membrane potential response in parental HEK293 cells, counter-screen for CHT activator project, cell-based, membrane potential dye; 2,500 tested, 62% active; membrane potential dye fluorescence (FDSS); measured after EC20 choline addition; ratio readout change at 10 µM, hits read low; shares compounds with CHT PAM;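 active means duplicate-averaged ratio beyond 3 SD from buffer wells, up or down, though filed actives are nearly all decreases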
Numbers without * were called inactive.

For Cc1ccc(S(=O)(=O)N2CCN(C(=O)CN3CCOCC3)C2c2ccccc2)cc1 (stereo unspecified) the results were CHT block inactive, PGE2 EP2 inh 11, CHT PAM 8*, EP2 mod 9, CHT activ conf -4 and HEK293 MP dye inactive.
For CCc1nn(CC(=O)N2CCCC(C)C2)c(=O)c2cc3oc(C)cc3n12 (stereo unspecified) the results were PGE2 EP2 inh 6 and EP2 mod -21.
For CC(Sc1nc(N)cc(=O)[nH]1)C(=O)Nc1sc2c(c1C#N)CCCC2 (stereo unspecified) the results were CHT block inactive, PGE2 EP2 inh 9, CHT PAM inactive and EP2 mod -26.
`COc1cc(OC)cc(-c2nc3cnccn3c2NCc2ccc3c(c2)OCO3)c1` gave EP2 mod -44.
For CC1c2ccsc2CCN1Cc1ccc(OCc2ccccn2)cc1 (stereo unspecified) the results were PGE2 EP2 inh 4 and EP2 mod -65.
For Cc1nc([N+](=O)[O-])c(N2CCN(Cc3ccccc3)CC2)n1Cc1ccccc1 the results were CHT block inactive, PGE2 EP2 inh 12, CHT PAM 7.4*, EP2 mod 29, CHT activ conf 33* and HEK293 MP dye inactive.
CCCCOC(=O)N1CCOCCOCCOCC1 was read as CHT block inactive, PGE2 EP2 inh 11, CHT PAM inactive, EP2 mod -29, CHT activ conf 17* and HEK293 MP dye inactive.
`CCOc1ccccc1NC(=O)c1ccccc1-c1ccccc1` gave CHT block inactive and CHT PAM inactive.
Screening COc1ccc2occ(C(=O)c3coc4ccc(O)c(CN(C)C)c34)c2c1 returned CHT block inactive, PGE2 EP2 inh 14, CHT PAM 7.6*, EP2 mod -30, CHT activ conf 32* and HEK293 MP dye -36*.
`COc1ccc(N2CCN(C(c3cc(OC)ccc3OC)c3nnnn3Cc3ccco3)CC2)cc1` (stereo unspecified) gave CHT block inactive, PGE2 EP2 inh 10, CHT PAM 7.4*, EP2 mod 33, CHT activ conf 21* and HEK293 MP dye inactive.
For Cc1ccccc1Nc1c(-c2ccc(N3CCOCC3)cc2)nc2cnccn12 the results were CHT block inactive, PGE2 EP2 inh 10, CHT PAM 9.4*, EP2 mod -48, CHT activ conf 29* and HEK293 MP dye -55*.
For Cc1cc(=O)n2[nH]c(-c3ccc(F)cc3)cc2n1 the results were CHT block inactive, PGE2 EP2 inh 11, CHT PAM inactive, EP2 mod -47, CHT activ conf 42* and HEK293 MP dye -31*.
`Cc1sc2ncn(CC(=O)N3CCCC3)c(=O)c2c1-c1ccc(Cl)cc1` gave PGE2 EP2 inh 15 and EP2 mod -36.
For C=CCOc1cccc(/C=N/NC(=O)CN(c2cc(Cl)ccc2OC)S(=O)(=O)c2ccc(C)c([N+](=O)[O-])c2)c1 the results were CHT block inactive, PGE2 EP2 inh 9, CHT PAM inactive, EP2 mod -4, CHT activ conf 7 and HEK293 MP dye inactive.
COc1ccc(OC)c(C(=O)COC(=O)C(CCSC)NC(=O)COc2ccccc2)c1 (stereo unspecified) was read as CHT block inactive, CHT PAM inactive, CHT activ conf 26* and HEK293 MP dye inactive.
For COc1ccc(OC)c(C(=O)c2coc3ccc(OC(C)=O)cc23)c1 the results were CHT block inactive, PGE2 EP2 inh 14, CHT PAM inactive and EP2 mod -7.
Screening Cc1ccc(S(=O)(=O)N=Nc2c(O)[nH]c3ccccc23)cc1C returned CHT block inactive, PGE2 EP2 inh 7, CHT PAM inactive and EP2 mod 39.
For COCCOC(=O)c1[nH]c2c(c1C)C(=O)CC(c1ccc(N(C)C)cc1)C2 (stereo unspecified) the results were CHT block inactive, PGE2 EP2 inh 20, CHT PAM inactive and EP2 mod 13.
`Cc1cc(-c2cncnc2C2CCCN(C(=O)c3cc(CC(C)C)on3)C2)on1` (stereo unspecified) gave EP2 mod -6.
For Cc1cccnc1NC(=O)c1ccc2c(c1)OCO2 the results were CHT block inactive and CHT PAM inactive.
For Cc1ccc(-c2csc3ncn(CC#N)c(=O)c23)cc1C the results were CHT block inactive and CHT PAM inactive.
CCC(c1nnnn1CCc1ccccc1)N(Cc1cc2cc(OC)ccc2[nH]c1=O)C1CCCC1 (stereo unspecified) was read as PGE2 EP2 inh 2 and EP2 mod 36.
`CCC[n+]1cccc2c3ccccc3ccc21` gave PGE2 EP2 inh 4 and EP2 mod -14.
Screening Cc1nc2c(-c3ccccc3)c(C)nn2c(NCCCN2CCOCC2)c1C returned EP2 mod -59.
`C=CCn1c(-c2cccc(Cl)c2)n[nH]c1=S` gave CHT block inactive, PGE2 EP2 inh 33, CHT PAM inactive and EP2 mod 21.
For Cc1ccc(-n2c(C)cc(/C=N/NC(N)=S)c2C)cc1 the results were CHT block inactive, PGE2 EP2 inh 15, CHT PAM 14*, EP2 mod 11, CHT activ conf 33* and HEK293 MP dye inactive.
Screening O=C(COC(=O)c1ccc2c(=O)n3c(nc2c1)CCC3)NC1CCS(=O)(=O)C1 (stereo unspecified) returned CHT block inactive, PGE2 EP2 inh 2, CHT PAM inactive, EP2 mod 40, CHT activ conf 40* and HEK293 MP dye -48*.
Screening O=C(NCCCn1ccnc1)c1cc(-c2ccncc2)nc2ccccc12 returned CHT block inactive, PGE2 EP2 inh 2, CHT PAM 6.3*, EP2 mod 2, CHT activ conf 60* and HEK293 MP dye -59*.
`Cn1c(=O)[nH]c(=O)c2c1nc(SCCN1CCCCC1)n2CCCc1ccccc1` gave CHT block inactive, PGE2 EP2 inh 13, CHT PAM inactive, EP2 mod 6, CHT activ conf 53* and HEK293 MP dye -54*.
`CN1C2=NCCN2C(=O)c2ccccc21` gave CHT block inactive, PGE2 EP2 inh 24, CHT PAM 9.4*, EP2 mod 8, CHT activ conf 29* and HEK293 MP dye -52*.
N/C(=N\OC(=O)c1ccncc1)c1cccc([N+](=O)[O-])c1 was read as CHT block inactive, CHT PAM 7.3*, CHT activ conf 37* and HEK293 MP dye -46*.
